# Data: PMC5540273 (PLoS ONE, 2017)
# Key:
# Details in all cases: concentration: 1 μM, replicates: in singlicate; n = 1
# [1] = test system: RPS6KA4(Kin.Dom.1-N-terminal)
# [2] = test system: RPS6KA4(Kin.Dom.2-C-terminal)
# [3] = test system: RPS6KA5(Kin.Dom.1-N-terminal)
# [4] = test system: RPS6KA5(Kin.Dom.2-C-terminal)
# [5] = test system: T1, RSK1(Kin.Dom.1-N-terminal)
# T1 construct: gene RPS6KA1
# [6] = test system: T2, RSK1(Kin.Dom.2-C-terminal)
# T2 construct: gene RPS6KA1
# [7] = test system: T3, RSK2(Kin.Dom.1-N-terminal)
# T3 construct: gene RPS6KA3
# [8] = test system: T4, RSK2(Kin.Dom.2-C-terminal)
# T4 construct: gene RPS6KA3
# [9] = test system: T5, RSK3(Kin.Dom.1-N-terminal)
# T5 construct: gene RPS6KA2
# [10] = test system: T6, RSK3(Kin.Dom.2-C-terminal)
# T6 construct: gene RPS6KA2
# [11] = test system: T7, RSK4(Kin.Dom.1-N-terminal)
# T7 construct: gene RPS6KA6
# [12] = test system: T8, RSK4(Kin.Dom.2-C-terminal)
# T8 construct: gene RPS6KA6
# S6K1 = test system: S6K1
# SBK1 = test system: SBK1
# SGK2 = test system: SGK2
# SGK3 = test system: SGK3
# SGK = test system: SGK
# SIK2 = test system: SIK2
# SIK = test system: SIK
# SLK = test system: SLK
# 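Further: KINOMEscan kinase panel screen.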
Compound,%Inh [1] [%],%Inh [2] [%],%Inh [3] [%],%Inh [4] [%],%Inh [5] [%],%Inh [6] [%],%Inh [7] [%],%Inh [8] [%],%Inh [9] [%],%Inh [10] [%],%Inh [11] [%],%Inh [12] [%],%Inh (S6K1) [%],%Inh (SBK1) [%],%Inh (SGK2) [%],%Inh (SGK3) [%],%Inh (SGK) [%],%Inh (SIK2) [%],%Inh (SIK) [%],%Inh (SLK) [%]
COC(=O)Nc1nc2cc(Oc3ccc(NC(=O)Nc4cccc(SC)c4)cc3)ccc2[nH]1.Cl [GW697999],3,0,15,0,0,0,0,4,7,0,0,0,9,0,0,8,11,0,0,33
Nc1ncc(-c2cn[nH]c2)c2scc(-c3ccc4c(c3)CCN4C(=O)Cc3ccccc3)c12 [GSK2593067],37,0,24,0,22,2,0,2,31,0,0,0,8,0,0,0,0,0,59,73
COc1cccc(CC(=O)N2CCc3cc(-c4cn(C)c5ncnc(N)c45)ccc32)c1 [GSK2608899],28,0,1,11,21,27,16,17,22,20,0,29,13,20,2,2,0,0,17,65
CN(c1ccc(NC(=O)Nc2cccc(Cl)c2)cc1)c1ccnc(N)n1.Cl [GW830707],21,0,4,0,0,0,0,0,0,0,0,0,0,3,0,0,0,0,0,20
Cc1ccc(Nc2ccnc(Nc3ccc(C)c(F)c3)n2)cc1O.Cl [GW582868],0,0,0,21,0,0,0,0,9,0,0,0,0,6,0,0,1,100,0,41
CC(C)c1nc(-c2ccc(F)c(NS(=O)(=O)c3c(F)cccc3F)c2)c(-c2ccnc(Nc3ccc(N4CCOCC4)nc3)n2)s1 [GSK1804250],6,0,15,3,25,9,22,27,24,6,0,16,3,25,8,20,25,88,99.5,91.4
Cc1cc(-c2c(-c3ccc(F)cc3)ncn2CCCN2CCOCC2)nc(N)n1 [SB-222517],18,0,23,4,30,49,34,0,9,21,20,0,11,18,0,3,0,2,0,18
Fc1cc(Cl)ccc1Nc1ccnc2cc(-c3ccc(CN4CCSCC4)o3)ccc12 [GW560106],18,0,23,0,0,25,0,48,0,6,0,87,0,0,0,0,0,81,97.2,65
CS(=O)(=O)c1cccc(CNc2nc(Nc3ccc4c(c3)CCC(=O)N4)ncc2C(F)(F)F)c1,26,0,0,5,44,0,80,0,59,0,85,0,16,67,0,2,27,23,0,20
CN(C)CCNS(=O)(=O)c1ccc(-c2ccnc3[nH]ccc23)cc1 [GSK977620],30,73,44,68,30,31,60,9,32,21,25,22,32,47,0,32,4,11,14,71
CN(c1ccc(NC(=O)N2CCN(CCCN3CCOCC3)CC2)cc1)c1ccnc(Nc2ccc(CS(C)(=O)=O)cc2)n1.Cl [GW830899],31,0,0,0,2,1,0,1,0,0,0,0,0,0,0,0,0,9,8,47
Cc1ccc(NC(=O)c2cccc(N3CCCCC3)c2)cc1-c1ccc(C(=O)NCC2CC2)cc1 [GSK1917008],28,0,33,8,18,1,15,21,12,5,0,37,8,10,11,7,0,93.3,8,10
CCNc1nccc(-c2c(-c3ccc(F)cc3)ncn2C2CCN(C)CC2)n1,0,0,0,8,5,50,9,15,6,10,13,64,0,0,5,0,14,8,0,13
Cn1cc(-c2ccc3c(c2)CCN3C(=O)Cc2cc(F)cc(F)c2F)c2c(N)ncnc21 [GSK2634140],19,0,20,0,21,0,12,0,12,0,0,0,17,16,4,0,0,0,8,60
COc1cc(Nc2nccc(N3CCC(NC(=O)Nc4ccc5c(c4)OCO5)C3)n2)cc(OC)c1OC (stereo not shown) [GSK1379766],0,0,1,18,22,2,5,0,10,5,0,14,17,10,0,11,0,0,8,36
Nc1ncc(-c2ccc3nccc(-c4ccncc4)c3c2)cc1S(=O)(=O)N1CCCCC1 [GSK1693850],0,0,9,17,0,37,0,0,17,24,8,50,7,14,0,17,0,0,0,69
Cc1ccc(O)cc1Nc1ccnc2cc(-c3ccc(CN4CCCCC4)o3)ccc12 [GW557777],0,9,0,10,0,90.7,0,40,1,29,0,87,0,0,0,0,1,83,97.8,34
Cn1cc(-c2ccc3c(c2)CCN3C(=O)Cc2cc(F)cc(C(F)(F)F)c2)c2c(N)ncnc21 [GSK2635225],0,0,23,6,1,5,0,19,19,0,0,0,9,7,0,8,1,0,0,41
O=C(O)C(F)(F)F.O=c1[nH]ccc2nc(N[C@@H]3CCNC3)nc(Nc3ccc4c(c3)S(=O)(=O)CC4)c12 [GSK2181306],91.8,100,62,95.4,97.8,78,97.6,31,91.3,87,97.8,59,92.7,90.1,91.7,98.6,97.2,73,18,99.7
Cc1ccccc1CC(=O)N1CCc2cc(-c3cn(C)c4ncnc(N)c34)ccc21 [GSK2603346],11,0,20,0,0,4,0,6,24,0,28,10,19,23,2,0,0,0,0,48
